According to PubChem BioAssay (EPA / NIEHS):
Several values for one entry are separate records, joined by “and”; a condition that tells them apart may be missing. Identical values can stand only once. The source holds several records for some structures; these can differ, active in one and inactive in another. Activity calls are given as the source filed them. Rule for the calls: active = hit-call score of the fitted dose curve at least 0.9, where 1 is the maximum; inactive = score below 0.9.

Assays:
[1] = ATG_CRE_CIS: Attagene CIS-FACTORIAL HepG2 Assay for human cAMP Responsive Element (CRE) binding protein 3 (AID 2282926); details: HepG2 CRE cis-reporter, Attagene multiplexed mRNA; actives raise or lower the signal
Procedure, shortened: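 Endogenous CRE-binding activity in HepG2 is reported through a cis-regulated transfected reporter. Following a day of exposure, mRNA levels are determined by reverse transcription PCR and fluorescent fragment analysis; fits run in both directions versus DMSO.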

[2] = target: CCAAT/enhancer-binding protein beta (Homo sapiens) (UniProt P17676); test: ATG_C_EBP_CIS: Attagene CIS-FACTORIAL HepG2 Assay for human CCAAT/Enhancer Binding Protein (C/EBP) beta (AID 2282927); details: HepG2 Attagene cis-factorial transcription factor reporter; actives raise or lower the signal
Sequence of CCAAT/enhancer-binding protein beta (Homo sapiens) (P17676 whole entry, looked up): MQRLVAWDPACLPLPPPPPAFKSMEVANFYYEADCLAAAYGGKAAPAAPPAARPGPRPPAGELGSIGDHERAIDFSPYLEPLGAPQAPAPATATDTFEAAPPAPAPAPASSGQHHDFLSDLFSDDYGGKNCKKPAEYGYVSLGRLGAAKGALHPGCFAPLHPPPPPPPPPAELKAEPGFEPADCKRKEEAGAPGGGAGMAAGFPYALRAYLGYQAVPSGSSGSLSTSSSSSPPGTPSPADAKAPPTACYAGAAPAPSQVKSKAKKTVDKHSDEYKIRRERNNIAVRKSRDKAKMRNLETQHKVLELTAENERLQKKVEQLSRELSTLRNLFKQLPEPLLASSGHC
Procedure, shortened: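 HepG2, transient MRTU transfection, 24 h treatment. RT-PCR plus CE fluorescence; DMSO negative control, bidirectional fit.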

[3] = ATG_CMV_CIS: Attagene CIS-FACTORIAL HepG2 Assay for human CMV (Internal Marker) (AID 2282928); details: HepG2 CMV promoter reporter, transcription factor profiling; actives raise or lower the signal;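 note: endpoint acts as a background internal control marker rather than a target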
Procedure, shortened: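 CMV internal-marker background readout in transiently transfected HepG2 cells bearing cis-regulated reporter units. Reporter mRNA is measured 24 h after dosing by RT-PCR and capillary electrophoresis, with bidirectional fitting against DMSO.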

[4] = ATG_DR4_LXR_CIS: Attagene CIS-FACTORIAL HepG2 Assay for human Liver X Receptor (LXR), DR4 submotif (AID 2282929); details: HepG2 Attagene DR4 cis-reporter, mRNA transcription; actives raise or lower the signal
Procedure, shortened: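 After transient transfection with multiplexed cis-promoter reporter units, HepG2 cells received test chemicals for 24 h. Reporter mRNA induction, detected by fluorescence after RT-PCR and capillary electrophoresis, was scored relative to DMSO.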

[5] = target: Aryl hydrocarbon receptor (Homo sapiens) (UniProt P35869); test: ATG_Ahr_CIS: Attagene CIS-FACTORIAL HepG2 Assay for human Aryl Hydrocarbon Receptor (Ahr) (AID 2282930); details: HepG2 AhR cis-factorial reporter transcription; actives raise or lower the signal
Sequence of Aryl hydrocarbon receptor (Homo sapiens) (P35869 whole entry, looked up): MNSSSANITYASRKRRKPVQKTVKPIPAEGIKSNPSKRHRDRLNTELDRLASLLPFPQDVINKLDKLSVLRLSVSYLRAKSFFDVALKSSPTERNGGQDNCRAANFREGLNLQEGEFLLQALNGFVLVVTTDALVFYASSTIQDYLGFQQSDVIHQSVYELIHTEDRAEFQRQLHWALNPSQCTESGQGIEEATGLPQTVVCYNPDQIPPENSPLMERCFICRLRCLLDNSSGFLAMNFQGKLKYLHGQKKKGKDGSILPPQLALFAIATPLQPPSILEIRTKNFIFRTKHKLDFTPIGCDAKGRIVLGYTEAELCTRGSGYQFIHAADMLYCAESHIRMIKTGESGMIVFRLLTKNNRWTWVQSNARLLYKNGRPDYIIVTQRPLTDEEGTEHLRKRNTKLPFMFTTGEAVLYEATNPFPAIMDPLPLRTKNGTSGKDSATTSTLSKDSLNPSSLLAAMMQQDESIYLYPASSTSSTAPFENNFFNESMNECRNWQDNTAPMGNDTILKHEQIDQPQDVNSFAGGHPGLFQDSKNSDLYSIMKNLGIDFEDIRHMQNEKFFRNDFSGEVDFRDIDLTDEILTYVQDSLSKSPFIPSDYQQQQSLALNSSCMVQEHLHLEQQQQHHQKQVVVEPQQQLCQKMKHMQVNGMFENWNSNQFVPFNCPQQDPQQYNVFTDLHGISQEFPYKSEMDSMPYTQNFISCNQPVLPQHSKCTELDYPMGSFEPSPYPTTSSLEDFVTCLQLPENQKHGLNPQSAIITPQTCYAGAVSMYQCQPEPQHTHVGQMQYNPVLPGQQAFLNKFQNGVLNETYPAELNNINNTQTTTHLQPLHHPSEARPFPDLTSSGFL
Procedure, shortened: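 Endogenous factor activity is tracked through cis-promoter reporter units transfected into HepG2 cells. Transcript levels at 24 h are read by fluorescent RT-PCR and capillary electrophoresis, with activity in either direction scored relative to DMSO.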

[6] = ATG_AP_1_CIS: Attagene CIS-FACTORIAL HepG2 Assay for human Activator Protein 1 (AP-1) (AID 2282931); details: HepG2 Attagene cis-factorial AP-1 reporter mRNA; actives raise or lower the signal
Procedure, shortened: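 After 24 h incubation with test chemical, RNA from transfected HepG2 cells was reverse-transcribed, amplified, fluorescently labelled and digested before capillary electrophoresis. Reporters were driven by cis-regulatory promoters; activity fitted bidirectionally versus DMSO.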

[7] = ATG_AP_2_CIS: Attagene CIS-FACTORIAL HepG2 Assay for human Activator Protein 2 (AP-2) (AID 2282932); details: HepG2 AP-2 cis-reporter, Attagene transcription factor profiling; actives raise or lower the signal
Procedure, shortened: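 HepG2 cells transiently transfected with cis-element reporter units and exposed for 24 h. Reporter mRNA measured by RT-PCR, FAM labelling, HpaI digestion and capillary electrophoresis. Changes in either direction fitted relative to DMSO.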

[8] = ATG_BRE_CIS: Attagene CIS-FACTORIAL HepG2 Assay for human Bone Morphogenetic Protein (BMP) Response Element (BRE) (AID 2282933); details: HepG2 BMP response element reporter, Attagene transcription factor profiling; actives raise or lower the signal
Procedure, shortened: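 Endogenous transcription factor activity at a BMP response element was monitored in transfected HepG2 cells 24 h after dosing. Fluorescent RT-PCR products were resolved by capillary electrophoresis, and activity was fitted in both directions versus DMSO.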

[9] = target: Retinoic acid receptor alpha (Homo sapiens) (UniProt P10276); test: ATG_DR5_RAR_CIS: Attagene CIS-FACTORIAL HepG2 Assay for human Retinoic Acid Receptor Alpha (RARE), DR5 submotif (AID 2282934); details: HepG2 Attagene cis-factorial RARE DR5 reporter, mRNA; actives raise or lower the signal;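 for AC50: reporter responds to endogenous RAR alpha beta and gamma in HepG2 not RARA alone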
Sequence of Retinoic acid receptor alpha (Homo sapiens) (P10276 whole entry, looked up): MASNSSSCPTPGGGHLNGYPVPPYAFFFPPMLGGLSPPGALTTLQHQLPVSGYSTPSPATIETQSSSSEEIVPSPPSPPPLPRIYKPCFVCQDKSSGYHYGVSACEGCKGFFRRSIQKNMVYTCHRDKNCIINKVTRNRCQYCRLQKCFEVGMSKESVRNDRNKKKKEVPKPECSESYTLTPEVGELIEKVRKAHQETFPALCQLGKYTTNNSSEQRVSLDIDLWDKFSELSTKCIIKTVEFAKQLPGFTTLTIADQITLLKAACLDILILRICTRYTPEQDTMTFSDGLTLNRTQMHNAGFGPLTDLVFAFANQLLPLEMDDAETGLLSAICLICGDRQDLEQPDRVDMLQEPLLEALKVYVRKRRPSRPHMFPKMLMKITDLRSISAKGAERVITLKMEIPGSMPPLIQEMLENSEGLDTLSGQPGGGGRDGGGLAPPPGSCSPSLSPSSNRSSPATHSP
Procedure, shortened: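 After 24 h of chemical exposure, transiently transfected HepG2 cells were lysed for total RNA; the DR5-regulated reporter transcript was quantified via RT-PCR and capillary electrophoresis, with activity fitted bidirectionally against DMSO.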

[10] = target: Transcription factor E2F1 (Homo sapiens) (UniProt Q01094); test: ATG_E2F_CIS: Attagene CIS-FACTORIAL HepG2 Assay for human E2F Transcription Factor 1 (AID 2282935); details: HepG2 Attagene cis-reporter, E2F reporter RNA transcripts; actives raise or lower the signal
Sequence of Transcription factor E2F1 (Homo sapiens) (Q01094 whole entry, looked up): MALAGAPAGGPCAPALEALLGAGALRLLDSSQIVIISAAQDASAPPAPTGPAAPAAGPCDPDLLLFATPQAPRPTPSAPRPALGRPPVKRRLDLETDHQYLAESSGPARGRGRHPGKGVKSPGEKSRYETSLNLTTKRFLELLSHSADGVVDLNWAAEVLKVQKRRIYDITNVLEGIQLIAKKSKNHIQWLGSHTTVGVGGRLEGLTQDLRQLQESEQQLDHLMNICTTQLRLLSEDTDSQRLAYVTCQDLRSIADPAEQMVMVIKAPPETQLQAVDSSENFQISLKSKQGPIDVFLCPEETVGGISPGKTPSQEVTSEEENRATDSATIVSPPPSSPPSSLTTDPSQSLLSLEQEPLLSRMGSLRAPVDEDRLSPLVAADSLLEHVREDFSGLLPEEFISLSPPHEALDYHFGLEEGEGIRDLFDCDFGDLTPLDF
Procedure, shortened: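 Endogenous E2F1 activity read through cis-promoter reporter units transfected into HepG2. After 24 h compound treatment, reporter mRNA measured by RT-PCR, HpaI digestion and capillary electrophoresis. Bidirectional fit versus DMSO.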

[11] = ATG_E_Box_CIS: Attagene CIS-FACTORIAL HepG2 Assay for human Enhancer Box (E-box) (AID 2282936); details: HepG2 E-box cis-reporter transcription, actives raise or lower the signal
Procedure, shortened: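 HepG2 cells transiently transfected with multiplexed cis-element reporter units, dosed 24 h; reporter mRNA quantified by RT-PCR, 6-FAM labelling, HpaI digestion and capillary electrophoresis. E-box (USF1) signal fitted bidirectionally vs DMSO.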

[12] = ATG_M_61_CIS: Attagene CIS-FACTORIAL HepG2 Assay for M61 Transcription Factor (Internal Marker) (AID 2282937); details: HepG2 Attagene CIS-FACTORIAL M61 internal marker reporter; actives raise or lower the signal
Procedure, shortened: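 Using transiently transfected HepG2 liver cells, reporter transcript levels were assessed 24 h post-dosing by RT-PCR and capillary electrophoresis. Changes in either direction were fitted relative to DMSO controls.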

[13] = ATG_EGR_CIS: Attagene CIS-FACTORIAL HepG2 Assay for human Early Growth Response 1 (EGR1) (AID 2282938); details: HepG2 Attagene CIS-FACTORIAL EGR reporter mRNA; actives raise or lower the signal
Procedure, shortened: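 Fluorescent capillary-electrophoresis signal of reporter cDNA fragments serves as read-out. HepG2 cells bear transiently transfected cis-promoter reporter units and are exposed 24 h; gain- or loss-of-signal is fitted against DMSO.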

[14] = ATG_M_19_CIS: Attagene CIS-FACTORIAL HepG2 Assay for M19 Transcription Factor (Internal Marker) (AID 2282939); details: HepG2 Attagene CIS-FACTORIAL M19 internal marker reporter; actives raise or lower the signal
Procedure, shortened: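 Background-control endpoint from a multiplexed HepG2 reporter panel. Cells carrying cis-regulated reporter constructs are treated 24 h, then reporter transcripts are amplified, fluorescently labelled and sized by capillary electrophoresis. DMSO defines baseline.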

[15] = ATG_ERE_CIS: Attagene CIS-FACTORIAL HepG2 Assay for Estrogen Response Element (ERE) (AID 2282940); details: HepG2 ERE cis-reporter, Attagene RNA transcript; actives raise or lower the signal
Procedure, shortened: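 Cells used were human hepatoma HepG2, transfected with multiple reporter transcription units under cis-regulatory promoters. Reporter mRNA, read 24 h post-dosing via fluorescent RT-PCR products on capillary electrophoresis, was fitted bidirectionally relative to DMSO.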

[16] = ATG_Ets_CIS: Attagene CIS-FACTORIAL HepG2 Assay for human Erythroblast Transformation Specific (ETS) (AID 2282941); details: HepG2 ETS cis-reporter transcription, actives raise or lower the signal
Procedure, shortened: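 HepG2 cells transfected with multiple cis-regulated reporter units measuring endogenous ETS-driven transcription, 24 h after dosing. Reporter mRNA quantified by RT-PCR with capillary electrophoresis; bidirectional fit relative to DMSO.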

[17] = target: Hepatocyte nuclear factor 3-beta (Homo sapiens) (UniProt Q9Y261); test: ATG_FoxA2_CIS: Attagene CIS-FACTORIAL HepG2 Assay for human Forkhead box A2 (FOXA2) (AID 2282942); details: HepG2 cis-reporter transcription factor activity, 24 h; actives raise or lower the signal
Sequence of Hepatocyte nuclear factor 3-beta (Homo sapiens) (Q9Y261 whole entry, looked up, the tested form may be a part): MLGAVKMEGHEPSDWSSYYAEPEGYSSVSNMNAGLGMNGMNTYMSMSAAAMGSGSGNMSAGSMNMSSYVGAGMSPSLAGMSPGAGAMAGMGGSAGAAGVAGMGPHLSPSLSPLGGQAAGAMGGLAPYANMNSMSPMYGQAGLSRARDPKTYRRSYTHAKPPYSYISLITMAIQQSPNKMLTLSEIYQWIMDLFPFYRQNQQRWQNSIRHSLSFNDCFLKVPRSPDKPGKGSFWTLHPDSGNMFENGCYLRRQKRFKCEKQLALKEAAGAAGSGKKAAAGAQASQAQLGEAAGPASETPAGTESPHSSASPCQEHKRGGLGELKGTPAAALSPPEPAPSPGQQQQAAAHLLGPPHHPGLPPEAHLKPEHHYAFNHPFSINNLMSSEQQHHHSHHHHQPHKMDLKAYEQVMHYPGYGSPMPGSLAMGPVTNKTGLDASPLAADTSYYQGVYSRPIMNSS
Procedure, shortened: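 Fluorescence signal of reporter cDNA fragments, separated by capillary electrophoresis, reflects endogenous transcription factor activity in transfected HepG2 after 24 h. Both increases and decreases fitted against DMSO.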

[18] = ATG_FoxO_CIS: Attagene CIS-FACTORIAL HepG2 Assay for human Forkhead box O (FoxO) (AID 2282943); details: HepG2 Attagene cis-reporter, FoxO element, mRNA; actives raise or lower the signal
Procedure, shortened: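 Transfected HepG2 reporter cells exposed to test chemical for 24 h; reporter RNA measured by reverse transcription, PCR and fluorescent capillary electrophoresis; curves fitted for increases and decreases against DMSO.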

[19] = ATG_GATA_CIS: Attagene CIS-FACTORIAL HepG2 Assay for human GATA Binding Protein (AID 2282944); details: HepG2 GATA cis-element reporter, Attagene multiplex mRNA; actives raise or lower the signal
Procedure, shortened: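 Endogenous transcription factor activity was captured through cis-promoter-driven reporters in transfected HepG2 cells. After 24 h exposure, reporter transcripts were quantified by RT-PCR with fluorescent capillary electrophoresis, and responses fitted both directions against DMSO.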

[20] = APR_HepG2_NuclearSize_72hr: Apredica 72-hour HepG2 Assay for Nuclear Size (AID 2282925); details: high-content imaging, actives raise or lower the signal
Procedure, shortened: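 HepG2 cells dosed 72 h at 0.39–200 uM (10 concentrations, duplicate) in 0.5% v/v DMSO final. Fixed, Hoechst 33342-stained nuclei imaged; nuclear diameter measured by automated image analysis. Bidirectional fit versus DMSO.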

Measured: AC50

COc1nc(NC(C)C)nc(NC(C)C)n1
inactive: [1] | [2] | [3] | [4] | [5] | [6] | [7] | [8] | [9] | [10] | [11] | [12] | [13] | [14] | [15] | [16] | [17] | [18] | [19]

CC(Oc1ccc(Cl)cc1Cl)C(=O)O (stereo not given)
inactive: [1] | [2] | [3] | [4] | [5] | [6] | [7] | [8] | [9] | [10] | [11] | [12] | [13] | [14] | [15] | [16] | [17] | [18] | [19]

CNC(=O)ON=CC(C)(C)SC
inactive: [20] | [1] | [3] | [4] | [5] | [6] | [7] | [8] | [9] | [10] | [11] | [12] | [13] | [14] | [15] | [16] | [17] | [18] | [19]
active: [10] 149 µM

CO/C=C(/C(=O)OC)c1ccccc1Oc1cc(Oc2ccccc2C#N)ncn1
active: [1] 21 µM | [4] 41.8 µM and 26.2 µM and 52.9 µM | [5] 106 µM and 122 µM | [6] 9.92 µM | [13] 11.7 µM and 13.8 µM
inactive: [1] | [3] | [4] | [5] | [6] | [7] | [8] | [9] | [10] | [11] | [12] | [13] | [14] | [15] | [16] | [17] | [18] | [19]

COc1ccc(C(c2ccc(OC)cc2)C(Cl)(Cl)Cl)cc1
inactive: [20] | [1] | [2] | [3] | [4] | [5] | [6] | [7] | [8] | [9] | [10] | [11] | [12] | [13] | [14] | [15] | [16] | [17] | [18] | [19]
active: [5] 15.2 µM | [6] 39.8 µM and 59.5 µM and 34.4 µM | [8] 29.7 µM and 15.5 µM | [9] 19.7 µM | [11] 27 µM and 5.64 µM | [15] 5.09 µM [middle of 4 runs]

Cc1cc(Cl)ccc1OCC(=O)O
inactive: [20] | [1] | [3] | [4] | [5] | [6] | [7] | [8] | [10] | [11] | [12] | [13] | [14] | [15] | [16] | [17] | [18] | [19]
